Experimental data from PubChem BioAssay (EPA / NIEHS).
Results filed as inconclusive are left out. The source made the active and inactive calls. Rule for the calls: active = hit-call score of the fitted dose curve at least 0.9, where 1 is the maximum; inconclusive = response in the unintended direction; inactive = score below 0.9.

assay: ATG_XTT_Cytotoxicity: Cytotoxicity Assessment in the Attagene TRANS-FACTORIAL HepG2 Assay (AID 2283584);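 for AC50: cells exposed to compound for 24 h before reading; active means loss of viability signal versus DMSO baseline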
How it was run: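 Cells: human HepG2, transiently transfected with MRTU reporter constructs. Exposure 24 h. Readout: XTT, cell number. Baseline/neg ctrl DMSO; loss-of-signal scored.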

Compound | outcome | AC50
N#Cc1ccccc1Cl | inactive | 
COCC(=O)N(c1c(C)cccc1C)[C@H](C)C(=O)OC | inactive | 
C1CCC(C2CCCCC2)CC1 | inactive | 
CCOC(=O)c1ccccc1S(=O)(=O)NC(=O)Nc1nc(Cl)cc(OC)n1 | inactive | 
O=S(=O)(C(Cl)(Cl)Cl)C(Cl)(Cl)Cl |  | 36.7 µM (active)
C=C(C)C(=O)OCCCCOC(=O)C(=C)C | inactive | 
CCOP(=S)(OCC)SCS(=O)(=O)C(C)(C)C | inactive | 
CC(C)(COCC1CO1)COCC1CO1 (stereo not given) | inactive | 
NC(=O)c1ccc(N)nc1 | inactive | 
BrCC(Br)c1ccccc1 (stereo not given) | inactive | 
O=C(O)COc1cc(Cl)c(Cl)cc1Cl | inactive | 
CN(C)CCN(C)C | inactive | 
C[C@]12CC[C@@H](O)C[C@@H]1CC[C@@H]1[C@@H]2CC[C@]2(C)C(=O)CC[C@@H]12 | inactive | 
O=c1[nH]c(=O)n(Cl)c(=O)n1Cl | inactive | 
NNCCO | inactive | 
CC[N+](CC)(CC)CC | inactive | 
C[As+](C)(C)CC(=O)[O-] | inactive | 
CN(C1CCCCC1)C1CCCCC1 | inactive | 

Compound | outcome | AC50
O=c1nc(O)n(Cl)c(=O)n1Cl | inactive | 
OC(Cc1ccccc1Cl)(Cn1cncn1)C1(Cl)CC1 (stereo not given) | inactive | 
Brc1c(Br)c(Br)c(Oc2c(Br)c(Br)c(Br)c(Br)c2Br)c(Br)c1Br | inactive | 
CCOP(=O)(OCC)SCCSCC | inactive | 
CN(N=O)c1ccc([N+](=O)[O-])cc1 | inactive | 
ClCCN1CCOCC1 | inactive | 
Cc1ccc(OP(=O)(Oc2ccc(C)cc2C)Oc2ccc(C)cc2C)c(C)c1 | inactive | 
CCCSP(=S)(OCC)Oc1ccc(Cl)cc1Cl (stereo not given) | inactive | 
Oc1c(Br)cc(Br)cc1Br | inactive | 
N#Cc1ccccc1N | inactive | 
Cc1ccc2nc3sc(=O)sc3nc2c1 | inactive | 
C[C@@H]1O[C@@H](O[C@H]2C[C@@H](O)[C@]3(CO)[C@H]4[C@H](O)C[C@]5(C)[C@@H](C6=CC(=O)OC6)CC[C@]5(O)[C@@H]4CC[C@]3(O)C2)[C@H](O)[C@H](O)[C@H]1O | inactive | 
NC(=O)CCl | inactive | 
c1cc[c]([Sb]([c]2ccccc2)[c]2ccccc2)cc1 | inactive | 
CCOCn1c(-c2ccc(Cl)cc2)c(C#N)c(Br)c1C(F)(F)F | inactive | 
Oc1cccc(-c2ccccc2)c1 | inactive | 
CN(CCCC(O)c1cccnc1)N=O (stereo not given) | inactive | 
